PubChem BioAssay (NCI)
Compounds without any hit were thinned out: in the full panel of roughly 79,000, 15% have a hit. Calls of active or inactive are those of the source. Rule as the data show it: active = growth inhibition above about 70%; inactive = the rest.

How the values were obtained:
[1] = NCI Yeast Anticancer Drug Screen. Data for the rad52 strain (AID 147);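 also: 0% = growth of vehicle-treated control cultures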; conditions: S. cerevisiae rad52 mutant growth inhibition, active compounds read high
Method in brief: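 Vehicle-treated cultures served as the reference for growth inhibition of compound-exposed yeast bearing a DNA repair mutation.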

[2] = NCI Yeast Anticancer Drug Screen. Data for the wt1 strain (AID 149);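 also: 0% = growth of vehicle-treated wt1 cultures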; conditions: S. cerevisiae wt1 strain (SPY 50644) growth inhibition, active compounds read high
Method in brief: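 Using yeast strain wt1, compound-induced growth inhibition was determined against vehicle-treated cultures.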

[3] = NCI Yeast Anticancer Drug Screen. Data for the rad50EPP+ strain (AID 151);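 also: 0% = growth of vehicle-treated control cultures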; conditions: S. cerevisiae rad50 mutant strain, active compounds read high
Method in brief: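 In this screen, rad50EPP+ yeast were exposed to compounds. Growth inhibition was scored against vehicle-treated controls.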

[4] = NCI Yeast Anticancer Drug Screen. Data for the mgt1 strain (AID 153); conditions: S. cerevisiae mgt1 mutant growth inhibition, active compounds read high
Method in brief: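 mgt1 strain exposed; growth vs vehicle control recorded as inhibition.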

[5] = NCI Yeast Anticancer Drug Screen. Data for the rad50 strain (AID 155);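 also: 0% = growth of vehicle-only cultures of the same strain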; conditions: S. cerevisiae rad50 strain growth inhibition, active compounds read high
Method in brief: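 Relative growth inhibition (compound vs vehicle) was measured in yeast with a defined repair-gene alteration.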

[6] = NCI Yeast Anticancer Drug Screen. Data for the mec2-1 strain (AID 157); conditions: S. cerevisiae mec2-1 strain, active compounds read high
Method in brief: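 Vehicle-treated cultures served as reference for growth inhibition of compound-exposed mec2-1 yeast.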

[7] = NCI Yeast Anticancer Drug Screen. Data for the rad14 strain (AID 159);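 also: 0% = growth of vehicle-treated control cultures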; conditions: S. cerevisiae rad14 strain growth inhibition, active compounds read high
Method in brief: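 Screen for anticancer potential: a yeast strain altered in DNA damage repair is grown with compound, and reduced growth is quantified against vehicle controls.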

[8] = NCI Yeast Anticancer Drug Screen. Data for the sgs1 mgt1 strain (AID 161);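 also: 0% = growth of cultures given vehicle only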; conditions: S. cerevisiae sgs1 mgt1 strain, active compounds read high
Method in brief: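 Genetically altered yeast, compound exposure, growth inhibition relative to vehicle.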

[9] = NCI Yeast Anticancer Drug Screen. Data for the CLN2oe strain (AID 163);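 also: 0% = growth of vehicle-only control cultures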; conditions: S. cerevisiae CLN2oe strain, active compounds read high
Method in brief: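 Inhibition relative to vehicle-treated yeast is reported. Cells: strain with genetic alteration in cell-cycle control, grown with compound.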

[10] = NCI Yeast Anticancer Drug Screen. Data for the cln2 rad14 strain (AID 165);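 also: 0% = growth equal to vehicle treated cultures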; conditions: S. cerevisiae cln2 rad14 strain, active compounds read high
Method in brief: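 Each compound was tested on cln2 rad14 yeast. Inhibition of growth was calculated against vehicle-exposed controls.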

[11] = NCI Yeast Anticancer Drug Screen. Data for the bub3 strain (AID 167); conditions: S. cerevisiae bub3 mutant strain, active compounds read high
Method in brief: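 Screening used yeast with an engineered genetic alteration affecting cell cycle control. Compound-exposed cultures were compared with vehicle cultures, and reduced growth was taken as inhibition.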

[12] = NCI Yeast Anticancer Drug Screen. Data for the wt2 strain (AID 169);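 also: 0% = growth of vehicle-treated yeast cultures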; conditions: S. cerevisiae wt2 strain growth inhibition, active compounds read high
Method in brief: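 Inhibition of yeast growth was determined after compound treatment, normalised to controls receiving only vehicle.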

[13] = NCI Yeast Anticancer Drug Screen. Data for the mlh1 strain (AID 171);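 also: 0% = growth of vehicle-treated control cultures of the same strain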; conditions: S. cerevisiae mlh1 strain growth inhibition, active compounds read high
Method in brief: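 Vehicle-normalised growth inhibition of a repair- or checkpoint-altered yeast strain following compound treatment.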

[14] = NCI Yeast Anticancer Drug Screen. Data for the sgs1 strain (AID 173);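 also: 0% = growth of vehicle-only control cultures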; conditions: S. cerevisiae sgs1 mutant, active compounds read high
Method in brief: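 Screen format: yeast with repair or checkpoint alterations, compound exposure, growth read relative to vehicle.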

[15] = NCI Yeast Anticancer Drug Screen. Data for the mlh1 rad18 strain (AID 175); conditions: S. cerevisiae mlh1 rad18 strain growth inhibition, active compounds read high
Method in brief: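 Vehicle-treated cultures served as the reference for growth inhibition in a yeast strain carrying DNA damage repair alterations exposed to each compound.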

[16] = NCI Yeast Anticancer Drug Screen. Data for the rad18 strain (AID 177); conditions: S. cerevisiae rad18 mutant growth inhibition, active compounds read high
Method in brief: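 Test articles were incubated with altered yeast defective in DNA damage repair. Results are given as inhibition of growth versus vehicle.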

[17] = at 5.0 µM (retest, dose inferred, filed as 0.5)
[18] = at 50.0 µM (retest, dose inferred, filed as 5.0)

Measured: growth inhibition

CCC[CH2][Ge]([CH2]CCC)([CH2]CCC)[O]C(=O)C(O)c1ccccc1 (stereo not drawn)
active: [1]; at 33.0 µM 88% | [1]; at 100.0 µM 98% | [2]; at 100.0 µM 99% | [4]; at 33.0 µM 93% | [4]; at 100.0 µM 99% | [5]; [17] 95% | [5]; at 33.0 µM 90% | [5]; [18] 95% | [5]; at 50.0 µM 90.2% | [5]; at 100.0 µM 97% | [6]; at 50.0 µM 90.5% | [6]; at 100.0 µM 99% | [7]; at 100.0 µM 99% | [8]; [17] 97% | [8]; [18] 97% | [8]; at 50.0 µM 89.5% | [9]; at 33.0 µM 83% | [9]; at 100.0 µM 99% | [10]; at 50.0 µM 91.2% | [11]; at 33.0 µM 88% | [11]; at 50.0 µM 88.3% | [11]; at 100.0 µM 99% | [12]; at 33.0 µM 81% | [12]; at 100.0 µM 99% | [13]; at 33.0 µM 88% | [13]; at 100.0 µM 99% | [14]; at 33.0 µM 91% | [14]; at 100.0 µM 99% | [15]; [17] 84% | [15]; [18] 84% | [15]; at 50.0 µM 89.7% | [16]; at 33.0 µM 89% | [16]; at 100.0 µM 99%
inactive: [1]; at 1.2 µM 1% | [1]; at 3.7 µM 11% | [1]; at 11.0 µM 45% | [2]; at 1.2 µM -4% | [2]; at 3.7 µM -5% | [2]; at 11.0 µM 11% | [2]; at 33.0 µM 60% | [3]; at 1.2 µM -2% | [3]; at 3.7 µM 3% | [3]; at 11.0 µM 8% | [3]; at 33.0 µM 21% | [3]; at 100.0 µM 49% | [4]; at 1.2 µM -1% | [4]; at 3.7 µM -1% | [4]; at 11.0 µM 10% | [5]; at 1.2 µM 3% | [5]; at 3.7 µM 9% | [5]; at 11.0 µM 36% | [6]; at 1.2 µM -1% | [6]; at 3.7 µM 2% | [6]; [17] 50% | [6]; at 11.0 µM 17% | [6]; at 33.0 µM 69% | [6]; [18] 50% | [7]; at 1.2 µM -3% | [7]; at 3.7 µM -7% | [7]; at 11.0 µM -1% | [7]; at 33.0 µM 68% | [9]; at 1.2 µM -3% | [9]; at 3.7 µM 5% | [9]; at 11.0 µM 17% | [10]; [17] 12% | [10]; [18] 12% | [11]; at 1.2 µM -2% | [11]; at 3.7 µM -4% | [11]; [17] 27% | [11]; at 11.0 µM 24% | [11]; [18] 27% | [12]; at 1.2 µM -2% | [12]; at 3.7 µM -2% | [12]; at 11.0 µM 16% | [13]; at 1.2 µM -1% | [13]; at 3.7 µM -2% | [13]; at 11.0 µM 14% | [14]; at 1.2 µM -1% | [14]; at 3.7 µM -1% | [14]; at 11.0 µM 28% | [16]; at 1.2 µM 10% | [16]; at 3.7 µM 7% | [16]; at 11.0 µM 55%

O=C(NCCCCN(CCCNC(=O)C(F)(F)F)Cc1ccccc1)C(F)(F)F
inactive: [1]; at 1.2 µM 30% | [1]; at 3.7 µM 36% | [1]; at 11.0 µM 31% | [1]; at 33.0 µM 33% | [1]; at 100.0 µM 35% | [2]; at 1.2 µM 5% | [2]; at 3.7 µM 9% | [2]; at 11.0 µM 4% | [2]; at 33.0 µM 6% | [2]; at 100.0 µM -10% | [3]; at 1.2 µM 5% | [3]; at 3.7 µM -6% | [3]; at 11.0 µM 4% | [3]; at 33.0 µM -2% | [3]; at 100.0 µM -18% | [4]; at 1.2 µM 22% | [4]; at 3.7 µM 33% | [4]; at 11.0 µM 32% | [4]; at 33.0 µM 26% | [4]; at 100.0 µM 7% | [5]; at 1.2 µM 32% | [5]; at 3.7 µM 33% | [5]; [17] 39% | [5]; at 11.0 µM 40% | [5]; at 33.0 µM 33% | [5]; at 50.0 µM -5.5% | [5]; at 100.0 µM 27% | [6]; at 1.2 µM 14% | [6]; at 3.7 µM 11% | [6]; [17] 14% | [6]; at 11.0 µM 14% | [6]; at 33.0 µM 0% | [6]; at 50.0 µM -9.05% | [6]; at 100.0 µM -13% | [7]; at 1.2 µM 16% | [7]; at 3.7 µM 16% | [7]; at 11.0 µM 15% | [7]; at 33.0 µM 11% | [7]; at 100.0 µM -10% | [8]; [17] -19% | [8]; [18] -11% | [8]; at 50.0 µM -5.75% | [9]; at 1.2 µM 13% | [9]; at 3.7 µM 3% | [9]; at 11.0 µM 6% | [9]; at 33.0 µM 12% | [9]; at 100.0 µM -3% | [10]; [17] 14% | [10]; [18] 8% | [10]; at 50.0 µM 26.9% | [11]; at 1.2 µM 11% | [11]; at 3.7 µM 0% | [11]; [17] 7% | [11]; at 11.0 µM 0% | [11]; at 33.0 µM -7% | [11]; [18] 0% | [11]; at 50.0 µM -14% | [11]; at 100.0 µM 0%
active: [5]; [18] 90% | [6]; [18] 75%
